Screening data deposited in PubChem by several laboratories.
CHOP inh: CHOP inhibition in unfolded protein response; CHO-K1 CHOP-promoter luciferase, tunicamycin-induced, 15-18 h; inhibition, % at 10 µM; hit rate 3.8% among 220,000; AID 2732;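 active = compounds that reduced the stress-induced luciferase reporter signal by more than about 70% of percent inhibition, limit read from the data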;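 note: 0% = tunicamycin plus vehicle and 100% = wells without tunicamycin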
S1P4 ag: activates the human S1P4 receptor; O95977; S1P4-expressing cell line, agonist reporter assay; activation, % at 4.98 µM; hit rate 0.35% among 220,000; in the data active = activation above about 11%;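 note: 0% = DMSO vehicle and 100% = reference agonist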
Target sequence (O95977 whole entry, looked up): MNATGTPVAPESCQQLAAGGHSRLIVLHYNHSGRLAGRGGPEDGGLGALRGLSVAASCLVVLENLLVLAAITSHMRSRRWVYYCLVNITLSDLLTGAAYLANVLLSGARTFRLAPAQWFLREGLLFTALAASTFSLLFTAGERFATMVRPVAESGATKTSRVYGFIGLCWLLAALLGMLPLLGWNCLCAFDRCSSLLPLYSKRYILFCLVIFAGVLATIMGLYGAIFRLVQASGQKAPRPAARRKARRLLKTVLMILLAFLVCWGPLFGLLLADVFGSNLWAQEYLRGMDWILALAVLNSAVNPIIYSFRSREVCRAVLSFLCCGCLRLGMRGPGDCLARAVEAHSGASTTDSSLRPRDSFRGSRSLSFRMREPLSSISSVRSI
Hsp70 activator: Hsp70 transcriptional activation, primary screen; HeLa Hsp70 promoter luciferase reporter, luminescence; scaled: vehicle 0, proteasome-inhibitor control 100%; activation, % at 10 µM; hit rate 0.04% among 200,000;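 active = activation above the mean across all tested compounds plus 3 SD, cutoff set per campaign, cut at about 5.5% in these data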;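 note: 100% = MG132 at 30 µM as the positive control and 0% = DMSO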
S1P4 antag: antagonists of human S1P4 receptor. O95977. S1P4-expressing cells, antagonist mode, reporter read-out. hit rate 0.26% among 220,000. inhibition, % at 4.98 µM; in the data active = inhibition above about 29%;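 note: 0% = wells stimulated with agonist and 100% = vehicle wells without agonist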
Numbers without * were called inactive; . = no result shown. In the library only some 4.2% were active in any assay of this set; here they are far more common.

SMILES | CHOP inh | S1P4 ag | Hsp70 activator | S1P4 antag
O=c1c2ccccc2nc(COc2ccccc2)n1/N=C/c1cn[nH]c1-c1ccccc1 | 85* | 1 | 0 | -11
Cc1cc(NC(=O)C2C3C(=O)N(Cc4ccc(Cl)cc4)C(C(=O)NC4CCCCC4)C34C=CC2(C)O4)no1 (stereo unspecified) | 17 | 1 | 0 | -18
C/C(=N\Nc1ccc([N+](=O)[O-])cc1)c1ccc(C#N)cc1 | -13 | 1 | . | -1
COc1ccc2[nH]c(=O)c(CN(CCc3ccccc3)C(C)=O)cc2c1 | 6 | 0 | 0 | -8
CCOC(=O)C1=C(CSc2nc3ccccc3s2)NC(=O)NC1c1cccc([N+](=O)[O-])c1 (stereo unspecified) | 78* | -2 | 0 | -1
COc1cccc(-c2csc3nnc(SCC(=O)c4ccc(NC(C)=O)cc4)n23)c1 | 79* | 3 | 0 | -12
O=C(N/N=C/c1ccc(OC(=O)c2ccccc2)cc1)c1ccc(CN2CCOCC2)cc1 | 71* | 0 | 0 | 3
CC1(C)CC(=O)C2=C(C1)OC(c1cccs1)C(C#N)=C2N (stereo unspecified) | -13 | 0 | 0 | -22
O=C(CCCCCn1c(=S)[nH]c2cc3c(cc2c1=O)OCO3)N1CCN(C2CCCCC2)CC1 | 83* | 0 | 0 | -1
CC12C(=O)N(c3ccccn3)C(=O)C1C1C=CC2C1 (stereo unspecified) | 75* | 0 | 0 | -19
COc1ccccc1C1CN(c2ccccc2)N=C1c1cccs1 (stereo unspecified) | 36 | 1 | 0 | 0
COc1ccc2[nH]c3c4c(ccc3c2c1)C(=O)C=CC4=O | 89* | 2 | . | 14
COc1cccc(C(=O)C2CCCN(CC3=Cc4cc(OC)ccc4OC3)C2)c1 (stereo unspecified) | -2 | -1 | 0 | -10
CC(C)CC(=O)OCC(=O)Nc1ccccc1Sc1ccccc1 | 84* | 1 | 0 | -6
Cc1cc(Cl)ccc1C(=O)C1CCCN(C(=O)CCn2cnnn2)C1 (stereo unspecified) | -2 | -1 | 0 | -5
CCOC(=O)c1cc(C(=O)OCC)c2cc(Br)ccc2n1 | 88* | 1 | 0 | -7
CCOC(=O)c1cnc(SC2CC(=O)N(c3ccccc3)C2=O)nc1N (stereo unspecified) | 3 | -1 | 0 | -11
Cc1nn(C(C)(C)C)c(OC(=O)c2ccco2)c1Sc1ccccc1 | 75* | 0 | 0 | 5
O=C(CC1SC(=O)N(Cc2ccccc2Cl)C1=O)Nc1nccs1 (stereo unspecified) | 31 | 0 | . | 0
CCCCOC(=O)c1ccc(NC(=O)/C=C/c2cccs2)cc1 | 75* | 0 | 0 | -3
Cc1ccc(S(=O)(=O)n2c3ccc(F)cc3c3nc(C)sc32)cc1 | 7 | 1 | 0 | -22
Cc1nc2ccccc2n1-c1nc(-c2ccco2)cc(C(F)(F)F)n1 | . | -1 | 0 | -11
CCCCc1c(O)nc(SCC(=O)O)[nH]c1=O | 8 | 2 | 0 | -12
CC1=CC2=NC(=O)/C(=C\c3ccc(-c4ccc(Cl)cc4)o3)C(=N)N2O1 | 93* | 7 | 0 | -18
COc1ccc(N=Cc2c(O)ccc3ccccc23)cc1 | 80* | -1 | 1 | -4
SMILES | CHOP inh | S1P4 ag | Hsp70 activator | S1P4 antag
COc1ccc(C(=O)Nc2nc3c(s2)Cc2cc(OC)ccc2-3)cc1 | 13 | 0 | 0 | -8
O=C(O)c1cccc(COc2ccc3c(c2)CCC3)c1 | 93* | 0 | . | -6
COC(=O)c1c(C)[nH]c(C(=O)CSc2nnnn2-c2ccccc2)c1C | 77* | 0 | 0 | 2
Cc1ccc(-n2c(=O)c(C#N)cc3c(=O)n4ccccc4nc32)cc1 | 6 | 2 | 0 | -10
CCCCNC(=O)CSc1nc2ccccc2c(=O)n1Cc1ccc2c(c1)OCO2 | 86* | -1 | 0 | -14
Brc1ccc(-c2nc(N/N=C/c3cccnc3)c3ccccc3n2)cc1 | 74* | 1 | 0 | -7
CC1CCN(C(=O)c2ccc(N3C(=O)C4CCC(C)CC4C3=O)cc2)CC1 (stereo unspecified) | 4 | -2 | . | 17
O=C(Nc1ccc(OC(F)(F)F)cc1)C1=NCCN1 | -23 | 0 | 0 | 2
COc1ccc(-c2[nH]c(-c3ccc(SC)cc3)nc2SCC(=O)Nc2nccs2)cc1 | 77* | -1 | 0 | -11
CCOc1ccc(-c2nc3scc(-c4cccs4)c3c(=O)[nH]2)cc1 | 73* | 1 | 0 | -11
O=C(N/N=C/c1cccc(F)c1)c1c(O)c2c([nH]c1=O)CCCC2 | 82* | 0 | 0 | 0
Cc1ccc(-c2cc(C(=O)OCC(=O)Nc3ncc(C(F)(F)F)cc3Cl)c3ccccc3n2)cc1 | 83* | 0 | 0 | -19
COc1cc(/C=N/NC(=O)c2cccc([N+](=O)[O-])c2)cc(OC)c1O | -1 | -1 | 1 | -5
O=C(CCC1CCCCC1)Nc1ccccc1O | 73* | -2 | 0 | -13
CC(=O)c1ccc(NC(=O)CSc2nc(N)c3cc4c(nc3n2)CCCC4)cc1 | 55 | 1 | 0 | -14
CS(=O)(=O)n1nc(-c2ccccc2)nc1N | -24 | 0 | 0 | 10
COC(=O)c1cc2sccc2n1CC(=O)Nc1cccc(SC)c1 | 85* | 0 | 1 | -1
O=C(Cc1cnn(-c2ccccc2)c1)c1ccc(O)c(O)c1O | 13 | 1 | 0 | 4
COc1cc(/C=C(\C#N)c2nc3ccccc3[nH]2)cc(Br)c1OCc1ccccc1 | 46 | 1 | 0 | -9
Cc1ccccc1OCc1nc(-c2cccnc2)no1 | 3 | 1 | 0 | -18
CN(Cc1ccccc1)C(=O)Cn1c(=O)oc2cc(S(=O)(=O)NCc3ccccc3)ccc21 | 63 | 1 | 0 | -17
Cc1ccccc1NC(=S)NCc1ccc(Cl)cc1 | 10 | -2 | 0 | -19
O=C1CC(N2CCC(Cc3ccccc3)CC2)C(=O)N1CCc1ccccc1 (stereo unspecified) | 72* | 2 | 0 | -23
CC(C)c1ccccc1OCC(=O)NC1CCCc2ccccc21 (stereo unspecified) | 75* | 1 | 0 | -9
CC(=O)c1ccc(OCC(O)Cn2nnc3ccccc32)cc1 (stereo unspecified) | 23 | -1 | 0 | 1
SMILES | CHOP inh | S1P4 ag | Hsp70 activator | S1P4 antag
COc1ccc(OC)c(S(=O)(=O)n2nnc3ccccc32)c1 | -2 | 2 | 0 | -29
Cc1ccc(-c2nn(-c3ccccc3)cc2/C=N/n2c(-c3cccs3)n[nH]c2=S)cc1 | 21 | 1 | . | 1
O=C(NCc1ccccc1)C(c1cccs1)N(C(=O)c1csnn1)C1CC1 (stereo unspecified) | 28 | 0 | 1 | -10
Cc1ccc(C(=O)c2no[n+]([O-])c2C(=O)c2ccc(C)cc2)cc1 | 82* | 2 | 0 | 1
O=C(CN1CCOCC1)Nc1nc(-c2ccc3c(c2)CCN3S(=O)(=O)c2ccccc2)cs1 | 12 | -1 | 0 | 0
Cc1ccc(S(=O)(=O)N(C)Cc2nc(-c3ccncc3)no2)cc1 | 25 | 3 | 0 | -13
O=C(O)C1CC=CCC1C(=O)Nc1ccccc1C(=O)N1CCN(c2ccc(Cl)cc2)CC1 (stereo unspecified) | -13 | 1 | 0 | -8
Fc1ccccc1CNc1cc(Cl)cc(Cl)c1 | 90* | -2 | 0 | -10
O=c1c(Cc2ccc(F)cc2)c(O)ccn1C1CC1 | 18 | -5 | 0 | -16
